High-throughput results (PubChem)
The list is a sample of the results.
aSyn 5UTR act: Activators via SNCA 5'UTR binding, MLPCN | activity score, % (tested at 7.5 µM), hits read low | 7.1% of 300,000 active | alpha-synuclein 5'UTR reporter, activators screen; in the data active = activity score below about -60%
A number is an active result; n = inactive.

SMILES	aSyn 5UTR act
CCOC(=O)C1CCCN(C(=O)CSCc2ccccc2)C1 (stereo not drawn)	-112
COc1ccc(NC(=O)c2sccc2C)cn1	-115.4
O=C(CCN1C(=O)S/C(=C\C=C\c2ccccc2)C1=O)Nc1ccc(O)cc1	-204
COc1cccc(NC(=O)c2cccs2)c1	-155
COc1ccc(-c2noc(Cc3cccs3)n2)cc1	-188
COc1ccc(/C=C/c2noc(-c3ccccc3O)n2)cc1	-93.5
CN(Cc1cnc2nc(N)nc(N)c2n1)c1ccc(C(=O)N[C@@H](CCC(=O)O)C(=O)O)cc1	n
O=C(CCc1nnc(CCCc2ccccc2)o1)NCCCC1CCCC1	-116
CCc1ccc(C(=O)c2cc3ccc(O)cc3oc2=O)cc1	-106
COc1ccc2nc(-c3ccccn3)[nH]c2c1	-80
O=C(Cn1cc(C(F)(F)F)ccc1=O)NCc1ccc(F)cc1	-75
CCc1cc(C(=O)COc2ccc(F)cc2)c(O)cc1O	-104
Clc1ccc(-c2cnc3ccccc3n2)cc1	-208.0
CC1CCCN(C(=O)CSc2nnc(-c3cccs3)o2)C1 (stereo not drawn)	-79
CCN(CC)c1ccc(NC(=S)NC(=O)C2CCC2)cc1	-64
CN(Cc1nccn1C)C(=O)c1ccc2nc(Cc3ccccc3F)oc2c1	-126.3
Cc1ccccc1NC(=O)/C=C/c1ccc([N+](=O)[O-])s1	-80.4
Cc1cc(OCC(=O)N2CCCCCC2)ccc1[N+](=O)[O-]	-147.9
Cc1ccccc1Cn1cc(NC(=O)c2cc(-c3ccco3)on2)cn1	-76
O=C(Nc1ccn(Cc2ccc(Cl)cc2)n1)c1ccccc1	-148.9
NS(=O)(=O)c1ccc(Sc2nc3ccccc3s2)c([N+](=O)[O-])c1	n
O=C(N/N=C/C=C\c1ccco1)c1cccs1	-152
O=C(COC(=O)c1ccccc1NC(=O)c1ccco1)NCCC1=CCCCC1	-92
Cc1ccc(Oc2ncnc3sccc23)cc1	-143
COc1cccc(NC(=O)c2nn(C)cc2Br)c1	-105.2
SMILES	aSyn 5UTR act
O=C(Nc1nc2ccccc2s1)Nc1ccc([N+](=O)[O-])cc1Cl	-99
COc1ccccc1-n1cnc2cc(NCc3cccs3)ccc21	n
Cn1c(=NC(=O)COc2ccccc2)sc2ccccc21	-148
O=C(Nc1sc2c(c1C(=O)O)CCCC2)c1ccc(F)cc1	-94
Cc1ccc(-c2nc(NCCN3CCOCC3)c3ccccc3n2)cc1	-138
C(=N\NC1=Nc2cccc3cccc1c23)/c1ccccc1	-255.7
Cc1cccc(/C=N/N2CCN(c3ccccc3)CC2)c1	-140
S=C(Nc1ccc(Br)cc1)NC1CCCCC1	-119.0
O=C(Nc1nc2cc3c(cc2s1)OCCO3)c1ccc(N2C(=O)CCC2=O)cc1	-65
Cc1ccc(NC(=O)N2CCCCCC2)cc1	-74.2
O=C(N/N=C/c1cccnc1)c1cc(Br)ccc1O	-125
Cc1cc(SCC(=O)c2cccc([N+](=O)[O-])c2)nc(=O)[nH]1	-91
Fc1ccc(COc2ccc(C(=S)N3CCCC3)cc2)cc1	-77
O=C(COC(=O)c1cccs1)Nc1nc(-c2ccccc2)cs1	-90
Nc1ccc(Br)cc1-c1nc2ccccc2[nH]c1=O	-102.0
C=CCN1N=C(/C=C/c2ccc(OC)cc2)CCC1=O	-84.3
O=C(CCS(=O)(=O)c1ccccc1)N1CCN(c2ccccc2)CC1	-78
COc1ccc(C(=O)Nn2c(SCC(=O)NCc3ccccc3)nc3ccccc3c2=O)cc1	n
O=[N+]([O-])c1ccc(-c2nc3ccc([N+](=O)[O-])cc3[nH]2)cc1	-142.6
CCOC(=O)Cc1csc(/N=C/c2c(O)n(-c3ccc(C)c(C)c3)c(=O)c3ccccc23)n1	n
O=C(Nc1ccc(F)cc1)c1nsc(Cl)c1Cl	-178
OCC1(Cc2ccccc2)CCN(Cc2cnc(-c3ccc(Cl)cc3)nc2)CC1	-74
C=CCn1c(=O)c(C(=O)Nc2ccccc2C)c(O)c2ccccc21	-156
COc1cccc(C(=O)/C=C/c2ccc(OCC#N)c(OC)c2)c1	-121
COc1ccccc1C(=O)Nc1nc(-c2cccs2)c(NC(C)=O)s1	-128.0
SMILES	aSyn 5UTR act
CCOc1ccc(N(CC(=O)NCc2ccccc2C)S(C)(=O)=O)cc1	-91.3
COc1cccc(NS(=O)(=O)NC(=O)c2c[nH]c3ccccc23)c1	-63
CC(C)(C)c1nnc(NC(=O)c2ccc3c(c2)OCO3)s1	-191
Cc1ccc(C(=O)Nc2cccnc2)cc1Cl	-172
Cn1cc(Cl)c(C(=O)Nc2nc3ccc([N+](=O)[O-])cc3s2)n1	-68
Cc1nc2ccccc2n1/N=C/c1ccc([N+](=O)[O-])o1	-172
Cn1c(=NC(=O)CS(=O)(=O)c2ccccc2)sc2ccccc21	-76
CCCc1ccc(OCc2ccc(C(=O)O)o2)c(OC)c1	-94.1
Cn1cccc1C(=O)OCc1ccc(C(C)(C)C)cc1	-141
COc1ccc(C2=NN(CN3C(=O)C(=O)c4ccccc43)C(c3ccc(Br)cc3)C2)cc1 (stereo not drawn)	-115
CCOC(=O)c1ccc(NC(=O)/C=C/c2cccs2)cc1	-251.1
